According to PubChem BioAssay (NCI):
Compounds without any hit were thinned out: in the full panel of roughly 79,000, 15% have a hit. A number with no mark means an inactive call. Active and inactive are the calls of the source. Rule as the data show it: active = growth inhibition above about 70%; inactive = the rest.

Assay: NCI Yeast Anticancer Drug Screen. Data for the sgs1 mgt1 strain (AID 161);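 also: 0% = growth of cultures given vehicle only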
Conditions: S. cerevisiae sgs1 mgt1 strain, at 50.0 µM, hits give high values
Protocol: Growth inhibition of yeast strains with defined genetic alterations is measured as a screen for potential anti-cancer activity. Selected strains with alterations in DNA damage repair or cell cycle control were exposed to compounds and growth inhibition was measured relative to vehicle treated controls. The strain used in this assay is sgs1 mgt1

Row | Structure (SMILES) | growth inhibition
1 | Cc1ccc(N=Cc2cc(Br)ccc2O)cc1Cl | 99.1% (active)
2 | C=CCN(CC=C)/N=N/c1nc[nH]c1C(N)=O | 14.7%
3 | CCCCCCCCCCCCCCCCCCNC(=O)NCc1ccncc1 | -11.3%
4 | COc1ccc(C2C(C#N)=C(S)N(C3OC(COC(C)=O)C(OC(C)=O)C(OC(C)=O)C3OC(C)=O)C(c3ccccc3)=C2C(C)=O)cc1 (stereo not given) | 42%
5 | CCCC(CCC)(C(=O)O)C(=O)O | -12.5%
6 | CN=C(NC#N)NCc1ccccc1 | -2.6%
7 | CCOC(=O)CCC(NC(=O)c1ccc([N+](=O)[O-])cc1)C(=O)OCC (stereo not given) | -7.3%
8 | C/C(=C\c1ccccc1)C(O)C(=O)c1nc2ccc([N+](=O)[O-])cc2[nH]c1=O (stereo not given) | -11.4%
9 | COC(=O)C1(Cc2ccc3c(c2)CCC3)Cc2ccccc2C1 | -6.1%
10 | O=C(O)c1cccc(SS(=O)(=O)c2cccc(C(=O)O)c2)c1 | -10.1%
11 | N#Cc1ccc(/C=C/C(=O)c2ccccc2)cc1 | 5.8%
12 | CC1(O)CC2C(CC1SC1CC3C(CC1(C)O)C3(C)C)C2(C)C (stereo not given) | -45.8%
13 | CCOC(=O)CN1CCC(C(=O)OCC)CC1 | 20.6%
14 | COc1cc(=O)cc2n(-c3cc(OC)c(O)c(OC)c3)c3ccccc3nc1-2 | 5.95%
15 | COc1ccccc1NC(=O)NCCCCCCNC(=O)Nc1ccccc1OC | 2.1%
16 | CN(C(=O)/C=C/c1ccccc1)c1ccccc1 | 49.5%
17 | Cc1csc2nc(-c3ccco3)nn12 | 4.55%
18 | O=C(O)c1cccc(NC(=O)C(F)(F)F)c1 | -18.9%
19 | N#CC1=CN(Cc2ccccc2)C(c2ccccc2)C=C1 (stereo not given) | -3.9%
20 | CC(NC(=O)CCl)c1ccccc1 (stereo not given) | -12.9%

Row | Structure (SMILES) | growth inhibition
21 | NNc1nc2ccccc2c(=O)n1NC(=O)C(=O)Nc1cccc(C(F)(F)F)c1 | -3.9%
22 | CCNCc1ccccc1 | -22.1%
23 | CC1CC(=O)C(CC(=O)O)[C@H]1C(C(=O)C(=O)Nc1cc(Cl)ccc1Cl)[N+](=O)[O-] (stereo not given in full) | -10.1%
24 | O=C(Cl)CNS(=O)(=O)c1ccccc1 | 1%
25 | CCCCOCCOCC(C)O (stereo not given) | 37.2%
26 | COc1ccc2c(c1)C(=O)C(CO)C(C(=O)O)C2 (stereo not given) | -1.15%
27 | O=C(/C=C/C=C/c1ccc2c(c1)OCO2)N1CCCCC1 | 12.1%
28 | COC(CCCl)c1ccc(C)cc1 (stereo not given) | -24%
29 | CC(=O)OCC1OC(n2c(C)c(C(C)=O)c(-c3ccc(Cl)cc3)c(C#N)c2=S)C(OC(C)=O)C(OC(C)=O)C1OC(C)=O (stereo not given) | -2.1%
30 | CC1OC(c2ccccc2Cl)OC1C (stereo not given) | -9.7%
31 | O=NN(CCCl)C(=O)NC1CCC(CC(=O)O)CC1 (stereo not given) | -9.25%
32 | CC(C)NC(=O)C1CC2C=CC1C2 (stereo not given) | 1.75%
33 | CNc1ccc(O)cc1 | 5.75%
34 | O=C1c2cccc3cccc(c23)C(=O)N1Cc1ccco1 | 45%
35 | O=c1cc(-c2cccs2)ss1 | -0.65%
36 | COc1ccc(Cl)cc1C(O)CN1CCCCC1 (stereo not given) | -11.2%
37 | COc1ccc(C(=Cc2cc(OC(C)=O)c3ccccc3c2OC(C)=O)c2ccc(OC)cc2)cc1 | -8%
38 | O=c1oc2ccccc2c(=O)n1O | 10.1%
39 | Cc1c(Cl)c(C)c(Cc2c(C)c(Cl)c(C)c(Cl)c2O)c(O)c1Cl | -20.6%
40 | CCCCc1nc(C)oc1C(C)C | -8.05%
